Out of some 360,000 compounds screened, about 610 (0.17%) were called active. Roughly 2% stayed inconclusive and do not appear here. What follows is part of a selection rich in actives, with near analogues and random picks from the rest. Unmarked numbers belong to inactive results. Cut-off read from the data, not from the text of the source: active = inhibition above about 30%; inconclusive = no clear call, values can overlap the other calls; inactive = below that.
system: Botulinum neurotoxin type A light chain protease (Clostridium botulinum A str. ATCC 3502); assay: blockers of BoNT/A LC substrate cleavage – biochemical, flow cytometry, MLPCN library, primary screen (AID 588499); settings: multiplex microsphere protease substrate cleavage, at 10 µM, hits give high values; note: plate controls were buffer without enzyme for full effect and enzyme alone for no effect

Structure (SMILES) | inhibition
CCCCOCCCNC(=O)C[C@@H]1C[C@@]2(C(=O)OC)CCCCC=C2N(CCC2=CCCCC2)C1=O | -0.3%
Cc1noc(C)c1NC(=O)Nc1cccc2c1O[C@H](CN(C)S(=O)(=O)c1c(C)noc1C)[C@@H](C)CN([C@H](C)CO)C2=O | -0.8%
Cc1ccc(S(=O)(=O)N2CC[C@H]3[C@@H](C2)C(=O)C[C@@H](c2ccccc2)N3S(=O)(=O)c2ccc(C)cc2)cc1 | -0.4%
CCc1[nH]nc(C(=O)N2CCCC(CO)(Cc3ccc(F)cc3F)C2)c1C (configuration not stated) | 0.2%
CC1=CC(=C(C#N)c2nc3ccccc3s2)C=C(C)N1c1ccc(F)cc1F | 48.3% (active)
O=C1CSC(c2cccc(F)c2)N1c1ccccc1F (configuration not stated) | -0.9%
NS(=O)(=O)c1ccc(-c2ccc(/C=C3\SC(=O)NC3=O)o2)cc1 | 0.3%
Cc1onc(-c2c(F)cccc2Cl)c1C(=O)OCC(=O)N1C(C)CCCC1C (configuration not stated) | 0.1%
COc1ccc(C(=O)Nc2nc(-c3ccc(OC)cc3)c(-c3ccc([N+](=O)[O-])cc3)s2)cc1 | 40.2% (active)
O=c1cnnc(Nc2ccccc2F)[nH]1 | -1.3%
O=c1[nH][nH]c2c1[C@H](c1ccc(Cl)cc1)O[C@H](CCc1ccccc1)C2 | -0.3%
COc1ccc(CCNC2=C(Cl)C(=O)N(Cc3ccccc3)C2=O)cc1OC | -0.2%
CCc1nnc(NC(=O)CSc2nc3ccccc3c(=O)n2CCCOC)s1 | 0.5%
Cn1c(NN)nc2sc3c(c2c1=O)CCC3 | -1.4%
CC(C(=O)NC1CCS(=O)(=O)C1)N1C(=O)/C(=C/c2ccc(Cl)cc2)SC1=S (configuration not stated) | 2.3%
CC1(C(=O)Nc2cccc(Oc3ccccc3)c2)CCN1Cc1ccccc1Cl (configuration not stated) | -0.1%
CCCCCCN1CCN(C2CN(Cc3cn(CCCCCC)nn3)S(=O)(=O)C2)CC1 (configuration not stated) | -0.3%
CCOC(=O)N(C)c1c(CC)nc2c(OCc3ccccc3C(=O)OC)cccn12 | -0.1%
Cc1csc(Nc2ccc(Cl)cc2)[n+]1-c1ccc(Cl)cc1 | -2%
Cc1onc(-c2ccccc2Cl)c1C(=O)NCCn1ccc2ccccc21 | 81.2% (active)
COc1ccc(COC[C@H](CC(C)C)N2CCN(C(=O)c3cccc(C(F)(F)F)c3)CCC2=O)cc1 | 0.7%

Structure (SMILES) | inhibition
CCCc1ccc(C(O)c2ncc(-c3cccc(OC)c3)[nH]2)cc1 (configuration not stated) | 0.3%
COC(=O)c1ccc(CNC(=O)c2ccc(S(=O)(=O)N3CCCCCC3)cc2)cc1 | 0.1%
Oc1c(Cl)cc(Cl)c(Cl)c1Cc1c(O)c(Cl)cc(Cl)c1Cl | -1%
COC(=O)c1c(NC(=O)COC(=O)[C@@H](NS(=O)(=O)c2ccccc2)C(C)C)sc2c1CCC2 | -0.3%
CN(C(=O)CSc1nnc(-c2n[nH]c3ccccc23)o1)c1ccccc1 | 0.1%
Cc1c(CC(=O)N2CCN(C(=O)C3COc4ccccc4O3)CC2)c(=O)oc2c(O)c(O)ccc12 (configuration not stated) | 3.7%
O=C(CSc1nncn1-c1cccnc1)N1CCOCC1 | -0.7%
Cc1ccc(C)c2[nH]c(=O)c(CCNC(=O)c3cccs3)cc12 | -0.5%
Cc1cc2cc(CNC(=O)c3cccs3)ccc2[nH]1 | 75.4% (active)
O=C(O)CN(Cc1ccco1)S(=O)(=O)c1ccc(F)cc1 | -0.4%
COc1cc(C(=O)NCc2ccc3c(c2)cc(C)n3C)cc(OC)c1OC | 74.1% (active)
c1csc(-c2nnc(COc3ccc4c(c3)OCO4)o2)c1 | -0.4%
Cc1ccc(C(=O)O)cc1-c1ccc(/C=C2\SC(=O)N(CC(=O)Nc3ccc4c(c3)OCO4)C2=O)o1 | 0.8%
CCCCNC(=O)C[C@@H]1C[C@@]2(C(=O)OCC)CCC=C2N(Cc2ccco2)C1=O | 0.2%
Cc1cc([N+](=O)[O-])nn1Cc1ccc(F)cc1 | -0.3%
O=C(Nc1ccc2c(c1)[C@@H]1C[C@@H](CC(=O)N3CCCCC3)O[C@@H](CO)[C@@H]1O2)NC1CCCCC1 | 0.1%
CCOC(=O)c1ccn(-c2nc(-c3ccco3)cc(C(F)(F)F)n2)n1 | 0.1%
Cc1cccc(-n2c(SCC(N)=O)nc3c(c2=O)C2(CCCCC2)Cc2ccccc2-3)c1 | -0.1%
Nc1nc2c(ncn2[C@@H]2O[C@H](CNCc3ccc(OCCCN4CCOCC4)cc3)[C@@H](O)[C@H]2O)c(=O)[nH]1 | -0.1%
CC1(C(=O)NCc2ccc3c(c2)OCO3)CCN1C(=O)Cc1cccs1 (configuration not stated) | -0.2%
Cc1cc(C(C)(C)C)oc1C(=O)N(CC(=O)NC1CCCC1)Cc1ccc(Cl)cc1 | -0.3%

Structure (SMILES) | inhibition
Cc1ccc(N(C(=O)c2ccc(CN3CCOCC3)o2)C(C(=O)NCCC(C)C)c2cccs2)c(C)c1 (configuration not stated) | -1%
CN(C(=O)COC(=O)c1cc(=O)[nH]c2ccccc12)C1CCCCC1 | 2.1%
Cc1cccc(NC(=S)NCc2ccc3[nH]c4c(c3c2)CCCC4)c1 | 0.2%
COc1ccc(NC(=O)NN2CCN(C)CC2)c(OC)c1 | -3.1%
COc1ccc(C(=O)c2c(C)c(CCC#N)n3ccccc23)c(OC)c1 | 0.8%
CCOC(=O)C1CCN(C(=O)CN2C(=O)c3cccnc3Oc3ccc(C)cc32)CC1 | -1%
CCN(C(=O)Cc1c(C(=O)O)n(CC)c2ccccc12)c1ccccc1C | -3.2%
O=C(Cn1cnc2c(OCc3ccccc3)ncnc21)NCc1nc2ccccc2[nH]1 | -0.1%
CC(=O)Nc1cccc(Nc2ccc(C#N)cc2)c1 | 0%
O=C1OCC2=C1C(c1ccccc1)CC(=O)N2c1cccc(F)c1 (configuration not stated) | -1.3%
C=C1C(=O)[C@]23C[C@H]1CCC2[C@@]1(C)C(C[C@@H]3O)[C@](C)(C(=O)O)CC[C@@H]1O (some centres not stated) | 0.1%
CN1CCN(C(=O)c2ccc(NC(=O)c3ccc(Br)o3)cc2)CC1 | 0.8%
COc1ccc(NC(=O)COc2ccc(C(=O)c3ccc(F)cc3)cc2)cc1S(N)(=O)=O | -1%
CC(C)C(C)(C#N)NC(=O)CSc1nncn1-c1ccccc1 (configuration not stated) | -0.7%
CC(C)C1N=C2c3ccccc3N=C(SCC(=O)c3ccc(O)c(O)c3)N2C1=O (configuration not stated) | 0.1%
COc1ccc(-c2cc3c(c4c2ccn4C)C2CCC3C2)cn1 (configuration not stated) | 52.1% (active)
COc1ccc(S(=O)(=O)N(CCCN2CCCC2=O)Cc2cc3c(C)ccc(C)c3[nH]c2=O)cc1 | 0.4%
COc1cc(OC)c(-n2cc(-c3ccc(Cl)cc3)[nH]c2=O)cc1Cl | 0.1%
CC1CCCCC1NC(=O)NC(=O)COC(=O)C1=NN(c2ccccc2)C(=O)CC1 (configuration not stated) | -0.8%
O=c1[nH]snc1-c1c(Cl)cccc1Cl | -0.7%
CCc1oc(-c2ccc(OC)cc2)c(C(=O)OCCCCCO)c1C(C)OCCO (configuration not stated) | 0.8%

Structure (SMILES) | inhibition
COc1ccc(NC(=O)c2sc(=O)n(Cc3ccc(S(=O)(=O)N(C)C)cc3)c2C)cc1 | -0.2%
CCC(=O)N(C)C(c1ccccc1Cl)c1nnnn1-c1c(C)cccc1C (configuration not stated) | -0.4%
O=C(Nc1ccc(-n2ccnc2P(=O)(O)c2ccccc2)cc1)c1ccccc1Br | 1.4%
COc1ccc(-c2[nH][nH]c(=O)c2NC(=O)c2ccc([N+](=O)[O-])cc2)cc1 | 0.1%
O=C(COC(=O)CC1CC2CCC1C2)NC(=O)NC1CCCC1 (configuration not stated) | 0.7%
CCCCCc1c(-c2ccc(OC)c(OC)c2)ncn1CCc1ccccc1OC | -0.2%
O=C(NCc1ccco1)C(=O)c1cn(CC(=O)N2CCCCCC2)c2ccccc12 | 10.2%
O=C(NCc1ccc(Cl)cc1)C(=O)NCC1CCCN1S(=O)(=O)c1cccs1 (configuration not stated) | -1.5%
CCOc1ccc(NC(=S)N2CCCCCC2)cc1 | 0%
NC(CSC12CC3CC(CC(C3)C1)C2)C(=O)O (configuration not stated) | 1.6%
O=[N+]([O-])c1ccc(NS(=O)(=O)c2ccccc2)c(Cl)c1 | -0.4%
CC(=NNC(=S)N1CCCCCC1)c1ccccn1 | 32.5% (active)
CCN1/C(=C\c2ccc3ccccc3[n+]2CC)Sc2cc(C)ccc21 | 71.1% (active)
COc1ccc(C(=O)NC(Cc2ccc(OC(=O)c3ccc(OC)cc3)cc2)C(=O)O)cc1 (configuration not stated) | 0.4%
CCOc1ccc2ccccc2c1/C=N/NC(=O)c1c(C)cc(C)[nH]c1=O | 0.8%
CCCN(C(=O)CSc1nnnn1C)c1c(N)n(Cc2ccccc2)c(=O)[nH]c1=O | -0.4%
Cc1cccc(N(CC(=O)Nc2ccc(-c3nc4ccc(C)cc4s3)cc2)S(C)(=O)=O)c1 | -0.9%
Nc1nnc(SCC(=O)OCc2ccc(Cl)c(Cl)c2)s1 | -0.2%
CCc1nc2c(OCCOc3ccccc3)cccn2c1N(C)C(=O)c1ccccc1F | -0.2%

— PubChem BioAssay AID588499 (NMMLSC, 2011)
